Results reported in ChEMBL document CHEMBL1157539, “Thousands of chemical starting points for antimalarial lead identification” (Nature, 2010).

System: Plasmodium falciparum
Assay: GSK_TCMDC: Inhibition of Plasmodium falciparum 3D7 in whole red blood cells, using parasite LDH activity as an index of growth. Test compounds present at 2uM
Assay type: functional

Compound | Inhibition [%]
COc1cccc(-c2cccc(CNC3CCN(CC4Cn5c(=O)ccc6ccc(F)c4c65)CC3)c2)c1.O=C(O)C(F)(F)F (stereo not given) | 99
CN(CCN(C)C(=O)NCc1ccccc1)C(=O)NCc1ccccc1 | 100
Nc1cccc(CNCc2cccc(-c3csc(-c4nc5ccccc5[nH]4)c3)c2)c1.O=C(O)C(F)(F)F | 100
Fc1ccc2[nH]c3c(NCCN4CCCCC4)ncnc3c2c1 | 99
CC(=NNC(N)=O)C1=C(O)C(c2ccccc2)N(C2CCCCC2)C1=O (stereo not given) | 93
Cc1cc(Nc2ncc(Cl)c(Nc3ccccc3C(N)=O)n2)n[nH]1 | 98
Nc1nccc2ccc(-c3ccc4ncccc4c3)cc12.O=C(O)C(F)(F)F | 100
CN1CCN(C(C(=O)NCc2cc(Cl)cc(Cl)c2)c2ccc(Nc3cccc(C(F)(F)F)c3)cc2)CC1 (stereo not given) | 85
COc1cc(NCCCNC(=O)c2cc3c(Cl)cc(Cl)cc3[nH]2)nc2ccccc12 | 100
CC[C@H](NC(=O)c1c(CN2CCC(N3CCCCC3)CC2)c(-c2ccccc2)nc2cc(O)ccc12)c1ccccc1 | 94
CCN(CC)CCN(Cc1ccc(-c2ccc(C(F)(F)F)cc2)cc1)C(=O)Cn1c(SCc2ccc(F)cc2)nc(=O)c2ccccc21.O=C(O)C(O)C(O)C(=O)O | 98
Clc1ccc2c(NN=Cc3cccs3)ccnc2c1 | 100
Clc1ccccc1CNc1noc(-c2sccc2Br)n1 | 97
CCC(C)CN1C(=O)C(c2ccccc2)(c2ccccc2)N=C1N.O=CO (stereo not given) | 98
Brc1ccc(Nc2nc3ccccc3nc2Nc2ccc(Br)cc2)cc1 | 100
COc1ccccc1C1CCN(C2CCC(NC(=O)/C=C/c3cc(F)cc(F)c3)CC2)CC1 (stereo not given) | 91
Cc1ccc(CCOCCCCCNCC(O)c2cc(Cl)c(N)c(Cl)c2)cc1 (stereo not given) | 99
Cc1cc(NC(=O)c2cccs2)ccc1OC1CCN(Cc2ccc(F)cc2)CC1.O=C(O)C(F)(F)F | 94
CN(CCS(C)(=O)=O)Cc1ccc(-c2ccc3ncnc(Nc4ccc(OCc5cccc(F)c5)c(Cl)c4)c3c2)o1.Cc1ccc(S(=O)(=O)O)cc1 | 100
CC(C)NCc1ccc(-c2ccc(NC(=O)c3ccc(C#N)cc3)cc2)cc1.O=C(O)C(F)(F)F | 90

Compound | Inhibition [%]
COc1ccc(CNCc2ccc(-c3ccc(-c4nc5ccccc5[nH]4)cc3)cc2)cc1.O=C(O)C(F)(F)F | 100
CCCC(CNCc1cccc(C)c1)CNc1cc(=O)c2ccccc2[nH]1 (stereo not given) | 99
COc1ccc(-c2nc3c(N)nc(N)nc3nc2-c2ccccc2Cl)cc1.COc1ccc(-c2nc3nc(N)nc(N)c3nc2-c2ccccc2Cl)cc1.Cl | 93
O=C(Nc1ccccc1Cc1ccccc1)c1ccccc1[N+](=O)[O-] | 98
CC(=O)Nc1cccc(CN(Cc2ccc(-c3ccc(CNCc4cccnc4)cn3)cc2)C(=O)Cc2cccnc2)c1.O=C(O)C(F)(F)F | 97
Cc1cc(C(F)(F)F)n2nc(C3CCN(Cc4cc(C)c(O)c(C)c4)C3)cc2n1.O=C(O)CC(O)(CC(=O)O)C(=O)O (stereo not given) | 98
COc1ccc(N2CCN(CCCOc3ccc(NC(=O)c4cc(Cl)cc(Cl)c4)cc3)CC2)c(OC)c1 | 100
Cl.N=C(NCCc1ccc(Cl)c(Cl)c1)c1ccc2ccccc2c1 | 100
O=C(NC1CCCCCC1)C1CCCN(C(=O)c2ccc(O)c(-c3ccc(Cl)c(Cl)c3)c2)C1 (stereo not given) | 98
COc1ccccc1C(=O)C1CCCN(C(=O)c2ccccc2C(F)(F)F)C1 (stereo not given) | 91
Cc1cc(-c2c[nH]c3ncc(-c4cccc5ncccc45)cc23)ccc1C(=O)O.O=C(O)C(F)(F)F | 99
Cc1ccc(NC(=O)c2ccc3ncccc3c2)cc1OC1CCN(Cc2ccc(F)cc2)CC1.O=C(O)C(F)(F)F | 91
O=C(Cn1c(CCc2cccc(F)c2F)nc(=O)c2ccccc21)N(Cc1ccc(-c2ccc(C(F)(F)F)cc2)cc1)C1CCN(C2CCSCC2)CC1.O=C(O)C(O)C(O)C(=O)O | 99
Cc1cn(CC(=O)Nc2cccc(-c3cccc(-c4nc5cccc(C)c5[nH]4)c3)c2)c(=O)[nH]c1=O | 100
Cc1nc(O)c2c(ccc3ccc(CN(C)c4ccc(C(=O)N[C@@H](CCC(=O)O)C(=O)O)cc4)cc32)n1 | 95
CC(C)COc1ccc(Cl)cc1Cc1ccc(-c2nc3ccc(Br)cc3[nH]2)o1.Cl | 80
CC1SC(=S)NC1C(=O)O (stereo not given) | 94
COc1ccc(C2CC(=O)C3=C(C2)NC(C)=C(C(=O)OC(C)C)C3c2ccccc2F)cc1OC (stereo not given) | 100
O=C(O)C(F)(F)F.O=S(=O)(NCCN1CCCC1)c1ccc(-c2cccc(CNC3Cc4ccccc4C3)c2)cc1 | 99
COc1ccc(NC(=O)/C=C/c2ccccc2Cl)cc1OCCN1CCC(N(C)C)CC1 | 89
